PubChem BioAssay (NCI)
Compounds without any hit were thinned out: in the full panel of roughly 83,000, 20% have a hit.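 The endpoint reported here, percent growth, reads 100 for growth as untreated, 0 for no net growth and -100 for all cells dead.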 Unmarked numbers belong to inactive results. Active and inactive are the calls of the source. The calls were made as follows: active = growth percent below 10; inactive = the rest.

The molecules below were run on SK-MEL-28 melanoma (assay: NCI-60 one-dose screen, 48 h (100 = growth as untreated, 0 = no growth, -100 = all killed)). Settings: 10 µM unless noted.

Row | Structure (SMILES) | growth
1 | C#CC(OC(=O)N(C)C)(c1ccccc1)c1ccc(F)cc1 (stereo not drawn) | 96.5%
2 | CC(C)c1ccc(C(=O)Nc2sc3c(c2C#N)CCC(=O)C3)cc1 | 22.3%
3 | c1coc2occoc=2o1 | 112%
4 | Cc1cc(SC#N)ncn1 | 114%
5 | Cc1ccc(NCCN2CCCCC2)c2c(=O)c3ccccc3sc12 | 11%
6 | O=C(NCCCNC(=O)OCc1ccc2cccc(O)c2n1)OCc1ccc2cccc(O)c2n1 | 64.3%
7 | O=[N+]([O-])c1ccc(O)c(-c2nc3ccccc3s2)c1 | 64.3%
8 | COc1ccc(C(=O)CSc2nccc(Nc3ccc(C(=O)O)cc3)n2)cc1 | 100%
9 | C=C(C)[C@@H]1CC[C@]2(C(=O)NCCNCCNC(=O)OC(C)(C)C)CC[C@]3(C)[C@H](CC[C@@H]4[C@@]5(C)CCC(=O)C(C)(C)[C@@H]5CC[C@]43C)[C@@H]12 | 56.3% [100 µM]
10 | Cc1ccc(-c2cn(C/C=C3\C=CN(S(=O)(=O)c4ccccc4)CC3)nn2)cc1 | 101%
11 | CC1(C)CC[C@]23CC[C@]4(C)[C@H](CC[C@@H]5[C@@]6(C)C/C(=C/c7ccncc7)C(=O)C(C)(C)[C@@H]6CC[C@]54C)[C@H]2[C@H]1OC3=O | 87.7% [100 µM]
12 | CCN(CC)CCCOc1ccc2c(c1)O/C(=C\c1cccc(OC)c1)C2=O | 101%
13 | CC1Cc2c(Cl)ncnc2N(C)c2ccc(O)cc21 (stereo not drawn) | 27.8%
14 | CSc1cccc([N+](=O)[O-])c1 | 111%
15 | CSc1nc(=S)c2nc(SC)n(-c3ccccc3)c2[nH]1 | 108%
16 | O=c1[nH]cnc2c1ccn2C1OC(CO)C(O)C1O (stereo not drawn) | 91.2%
17 | COc1ccc(N(c2nc(-c3ccc([N+](=O)[O-])cc3)cs2)C(C)C)cc1 | 103%
18 | COc1cc(NN=C(c2ccc(O)cc2)c2ccc(O)cc2)c([N+](=O)[O-])cc1[N+](=O)[O-] | 81%
19 | COc1ccc2nc3c(cc2c1)C(=O)CC(C(F)(F)F)C3 (stereo not drawn) | 61.1%

Row | Structure (SMILES) | growth
20 | CCOc1ccc(S(=O)(=O)Nc2ccc3c(c2)N(S(=O)(=O)CC)CCC3)cc1 | 103%
21 | O=C(Nc1ccc(C(=O)/C=C/c2ccc(N3CCOCC3)cc2)cc1)Nc1ccc([N+](=O)[O-])cc1 | 109%
22 | C=C(C)[C@@H]1CC[C@]2(C)[C@H](CC[C@@H]3[C@@H]([C@@](C)(O)CCC=C(C)C)CC[C@]32C)[C@@]1(C)CCC(=O)N1CCN(C)CC1 | -92.1% [100 µM] (active)
23 | C=C(C)[C@@H]1CC[C@]2(COCCCN)CC[C@]3(C)[C@H](CC[C@@H]4[C@@](C)(CCCNCCCN)[C@H](C(=C)C)CC[C@]43C)[C@@H]12 | -63.3% [100 µM] (active)
24 | COc1cc2c(cc1OCCCN1CCN(CCCOc3cc4c(cc3OC)C(=O)N3C[C@H](F)C[C@H]3C=N4)CC1)N=C[C@@H]1C[C@@H](F)CN1C2=O | -50.8% (active)
25 | CC(C)c1ccc(/C=N/N=C(N)N)cc1 | 85.9%
26 | CCCCCCCCCCCCCCCCCCNC(=S)N/N=C/c1ccc(OC)c(OC)c1 | 100%
27 | C=C(C)[C@@H]1CC[C@]2(C)[C@H](CC[C@@H]3[C@@H]([C@@](C)(O)CCC=C(C)C)CC[C@]32C)[C@@]1(C)CCC(=O)O | -83% [100 µM] (active)
28 | Cc1ccc(S(=O)(=O)Oc2ccc([N+](=O)[O-])cc2[N+](=O)[O-])cc1 | 113%
29 | C=CCCCCOc1ccccc1-c1cnc(OCCCCC=C)n1C | 73.4%
30 | Cc1ncc(C(=O)Nc2ccc(CN3CCN(C)CC3)c(C(F)(F)F)c2)cc1C#Cc1c(N)ncc2ccc(C#N)cc12 | 23.7%
31 | CCc1cccc(Cl)c1 | 106%
32 | Cc1ccc(S(=O)(=O)N/N=C2\CC3CCC2(C)C3(C)C)cc1 (stereo not drawn) | 102%
33 | COc1ccc(C(C(=O)O)c2ccc(OC)cc2)cc1 | 107%
34 | Fc1ccc(NC(=S)c2ccccc2)cc1 | 102%
35 | c1cc2ccc3cc2cc1CNCCN1CCNCc2ccc4ccc(cc4c2)CNCCN(CCNC3)CCNCc2ccc3ccc(cc3c2)CNCC1 | 62.8%
36 | Cn1cc(-c2nnc(-c3ccccc3)s2)c2cc(Br)cnc21 | 97.6%
37 | CCOc1ccc2sc(NS(=O)(=O)c3ccc(N)cc3)nc2c1 | 117%
38 | COc1ccc2c(c1)C(C)Cc1c(Cl)ncnc1N2C (stereo not drawn) | 14.8%
